Results taken from PubChem BioAssay (EPA / NIEHS).
Active and inactive are the calls of the source. How the source made its calls: active means hit-call score of the fitted dose curve at least 0.9, where 1 is the maximum; inactive means score below 0.9.

How the values were obtained:
Details in all cases: mRNA level, 48 h; actives raise or lower the signal
[1] = read-out: JUN Transcription Factor, JUN (gene 3725); experiment: LTEA_HepaRG_JUN: Life Technologies and Expression Analysis (LTEA) Assay for JUN Transcription Factor using HepaRG (AID 2283513)
Summary of the method: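 HepaRG cells, 48 h post-plating, exposed 48 h in serum-free induction medium to 8-point half-log series (top 100 uM, 0.5% DMSO), duplicate; mRNA by qRT-PCR (TaqMan, Fluidigm), normalized to ACTB/GAPDH/POLR2A; bidirectional fit vs DMSO.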

[2] = read-out: Lipase C (LIPC), LIPC (gene 3990); experiment: LTEA_HepaRG_LIPC: Life Technologies and Expression Analysis (LTEA) Assay for Lipase C (LIPC) using HepaRG (AID 2283514)
Summary of the method: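 HepaRG cells, 48 h after plating, treated in duplicate for 48 h in serum-free induction medium over 8 half-log concentrations from 100 uM, 0.5% DMSO. LIPC mRNA by TaqMan qRT-PCR normalized to ACTB/GAPDH/POLR2A; bidirectional fit versus DMSO.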

[3] = read-out: Lipoprotein lipase (LPL), LPL (gene 4023); experiment: LTEA_HepaRG_LPL: Life Technologies and Expression Analysis (LTEA) Assay for Lipoprotein lipase (LPL) using HepaRG (AID 2283515)
Summary of the method: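 Differentiated HepaRG cells, plated 48 h, then exposed 48 h in serum-free induction medium to 8 concentrations (top 100 uM, half-log steps) in 0.5% DMSO, duplicate. LPL mRNA measured by qRT-PCR, normalized to ACTB, GAPDH and POLR2A.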

[4] = read-out: MicroRNA 122 (MIR122), gene 406906; experiment: LTEA_HepaRG_MIR122: Life Technologies and Expression Analysis (LTEA) Assay for MicroRNA 122 (MIR122) using HepaRG (AID 2283516); further: the transcript read is the microRNA miR-122
Summary of the method: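 Differentiated human HepaRG cells in serum-free induction medium exposed 48 h to 8 half-log concentrations from 100 uM in 0.5% DMSO, duplicate. MIR122 quantified by Fluidigm TaqMan qRT-PCR, normalised to ACTB, GAPDH, POLR2A; fold change fitted bidirectionally versus DMSO.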

[5] = read-out: matrix metalloproteinase-10 (MMP10), MMP10 (gene 4319); experiment: LTEA_HepaRG_MMP10: Life Technologies and Expression Analysis (LTEA) Assay for matrix metalloproteinase-10 (MMP10) using HepaRG (AID 2283517)
Summary of the method: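 Differentiated HepaRG cells in serum-free induction medium exposed 48 h in duplicate to 8-point half-log series up to 100 uM in 0.5% DMSO. mRNA quantified by qRT-PCR, normalised to ACTB, GAPDH, POLR2A; bidirectional fit versus DMSO.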

[6] = read-out: MYC, MYC (gene 4609); experiment: LTEA_HepaRG_MYC: Life Technologies and Expression Analysis (LTEA) Assay for MYC using HepaRG (AID 2283518)
Summary of the method: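 MYC transcript changes, up or down relative to 0.5% DMSO, from TaqMan qRT-PCR normalized to three housekeeping genes. Human HepaRG cultures received chemicals for 48 h at eight half-log concentrations up to 100 uM, in duplicate.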

[7] = read-out: matrix metalloproteinase-3 (MMP3), MMP3 (gene 4314); experiment: LTEA_HepaRG_MMP3: Life Technologies and Expression Analysis (LTEA) Assay for matrix metalloproteinase-3 (MMP3) using HepaRG (AID 2283519)
Summary of the method: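 HepaRG cells (~100,000/well) in serum-free induction medium were dosed in duplicate for 48 h with an 8-point half-log series from 100 uM, 0.5% DMSO. MMP3 mRNA was quantified by Fluidigm TaqMan qRT-PCR, normalized to three housekeeping genes.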

[8] = read-out: Paternally Expressed 10 (PEG10), PEG10 (gene 23089); experiment: LTEA_HepaRG_PEG10: Life Technologies and Expression Analysis (LTEA) Assay for Paternally Expressed 10 (PEG10) using HepaRG (AID 2283520)
Summary of the method: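 Differentiated HepaRG cells exposed 48 h in serum-free induction medium to eight half-log concentrations topping at 100 uM, 0.5% DMSO, in duplicate. PEG10 mRNA quantified by TaqMan qRT-PCR, normalized to ACTB, GAPDH and POLR2A; bidirectional fit versus DMSO.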

[9] = read-out: Nuclear factor NF-kappa-B p105 subunit (Homo sapiens) (UniProt P19838); experiment: LTEA_HepaRG_NFKB1: Life Technologies and Expression Analysis (LTEA) Assay for Nuclear Factor Kappa B Subunit 1 (NFKB1) using HepaRG (AID 2283521);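 further: TaqMan qRT-PCR transcript normalised to ACTB GAPDH and POLR2A housekeeping genes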
Summary of the method: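 Human HepaRG cells receive eight half-log concentrations, highest 100 uM, for 48 h. NFKB1 expression is then quantified by qRT-PCR and analysed for up- or down-regulation relative to 0.5% DMSO vehicle.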

[10] = read-out: Protein phosphatase 2A (PPP2R4), PTPA (gene 5524); experiment: LTEA_HepaRG_PPP2R4: Life Technologies and Expression Analysis (LTEA) Assay for Protein phosphatase 2A (PPP2R4) using HepaRG (AID 2283522)
Summary of the method: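 Differentiated human HepaRG cells in serum-free induction medium were exposed 48 h to 8 concentrations (top 100 µM, half-log steps, duplicate) in 0.5% DMSO. PPP2R4 mRNA was measured by TaqMan qRT-PCR, normalised to ACTB, GAPDH and POLR2A, and fitted bidirectionally versus DMSO.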

[11] = read-out: Phosphatase and tensin (PTEN), PTEN (gene 5728); experiment: LTEA_HepaRG_PTEN: Life Technologies and Expression Analysis (LTEA) Assay for Phosphatase and tensin (PTEN) using HepaRG (AID 2283523)
Summary of the method: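 HepaRG cells, 48 h after plating, exposed in duplicate for 48 h in serum-free induction medium to 8 half-log concentrations up to 100 uM (0.5% DMSO). PTEN mRNA by qRT-PCR, normalized to ACTB, GAPDH, POLR2A; bidirectional fit versus DMSO.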

[12] = read-out: solute carrier (SLC22A1), SLC22A1 (gene 6580); experiment: LTEA_HepaRG_SLC22A1: Life Technologies and Expression Analysis (LTEA) Assay for solute carrier (SLC22A1) using HepaRG (AID 2283524)
Summary of the method: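 Differentiated human HepaRG cells in serum-free induction medium, exposed 48 h in duplicate to 8-point half-log series from 100 µM top in 0.5% DMSO. SLC22A1 mRNA by TaqMan qRT-PCR normalized to ACTB, GAPDH, POLR2A; bidirectional fit versus DMSO.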

[13] = read-out: Pyruvate Dehydrogenase Kinase 4 (PDK4), PDK4 (gene 5166); experiment: LTEA_HepaRG_PDK4: Life Technologies and Expression Analysis (LTEA) Assay for Pyruvate Dehydrogenase Kinase 4 (PDK4) using HepaRG (AID 2283525)
Summary of the method: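 HepaRG cells plated 48 h, then switched to serum-free induction medium and exposed in duplicate for 48 h to 8 half-log concentrations from 100 uM in 0.5% DMSO. PDK4 mRNA measured by qRT-PCR, normalized to ACTB, GAPDH and POLR2A; bidirectional fit versus DMSO.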

[14] = read-out: NAD(P)H dehydrogenase [quinone] 1 (NQO1), NQO1 (gene 1728); experiment: LTEA_HepaRG_NQO1: Life Technologies and Expression Analysis (LTEA) Assay for NAD(P)H dehydrogenase [quinone] 1 (NQO1) using HepaRG (AID 2283526)
Summary of the method: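 Differentiated human HepaRG cells in serum-free induction medium, dosed in duplicate for 48 h at 8 half-log concentrations up to 100 uM in 0.5% DMSO. NQO1 mRNA by qRT-PCR normalized to ACTB, GAPDH, POLR2A; bidirectional fit versus DMSO baseline.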

[15] = read-out: Nuclear factor erythroid 2-related factor 2 (Homo sapiens) (UniProt Q16236); experiment: LTEA_HepaRG_NFE2L2: Life Technologies and Expression Analysis (LTEA) Assay for Nuclear factor erythroid 2-related factor 2 (NFE2L2) Transcription Factor using HepaRG (AID 2283527);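 further: TaqMan qRT-PCR transcript level normalised to ACTB GAPDH and POLR2A housekeeping genes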
Summary of the method: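 Differentiated human HepaRG cells, serum-free induction medium, exposed 48 h in duplicate to eight half-log concentrations up to 100 uM in 0.5% DMSO. NFE2L2 mRNA by Fluidigm TaqMan qRT-PCR, normalised to ACTB, GAPDH, POLR2A; bidirectional change versus DMSO.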

[16] = read-out: succinate dehydrogenase complex iron sulfur subunit B (SDHB), SDHB (gene 6390); experiment: LTEA_HepaRG_SDHB: Life Technologies and Expression Analysis (LTEA) Assay for succinate dehydrogenase complex iron sulfur subunit B (SDHB) using HepaRG (AID 2283528)
Summary of the method: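 A human HepaRG culture in serum-free induction medium received test chemicals for 48 h over an eight-point range capped at 100 uM. SDHB expression change was quantified by qRT-PCR.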

[17] = read-out: Signal transducer and activator of transcription 3 (Homo sapiens) (UniProt P40763); experiment: LTEA_HepaRG_STAT3: Life Technologies and Expression Analysis (LTEA) Assay for Signal transducer and activator of transcription (STAT3) using HepaRG (AID 2283529)
Summary of the method: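 Differentiated HepaRG cells, serum-free induction medium, dosed 48 h in duplicate, 8 half-log concentrations from 100 uM in 0.5% DMSO. STAT3 mRNA by qRT-PCR, normalised to ACTB, GAPDH, POLR2A; bidirectional fit versus DMSO.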

[18] = read-out: solute carrier (SLCO1B1), SLCO1B1 (gene 10599); experiment: LTEA_HepaRG_SLCO1B1: Life Technologies and Expression Analysis (LTEA) Assay for solute carrier (SLCO1B1) using HepaRG (AID 2283530)
Summary of the method: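 SLCO1B1 transcript levels were quantified by TaqMan qRT-PCR using three housekeeping genes for normalization. This followed 48 h chemical exposure (100 uM top, half-log, 8 points, 0.5% DMSO) of HepaRG liver cells, with gain or loss fitted relative to DMSO.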

[19] = read-out: sulfotransferase 2A1 (SULT2A1), SULT2A1 (gene 6822); experiment: LTEA_HepaRG_SULT2A1: Life Technologies and Expression Analysis (LTEA) Assay for sulfotransferase 2A1 (SULT2A1) using HepaRG (AID 2283531)
Summary of the method: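 Expression change of SULT2A1, by qRT-PCR with three housekeeping-gene normalization, was scored bidirectionally versus DMSO. Cells: differentiated HepaRG, dosed in duplicate for 48 h across 8 points, highest 100 µM, half-log dilution, 0.5% DMSO.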

[20] = read-out: Transforming Growth Factor (TGFA), TGFA (gene 7039); experiment: LTEA_HepaRG_TGFA: Life Technologies and Expression Analysis (LTEA) Assay for Transforming Growth Factor (TGFA) using HepaRG (AID 2283532)
Summary of the method: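 Differentiated HepaRG cells exposed 48 hours in serum-free induction medium, 0.5% DMSO vehicle, 8-point half-log series from 100 uM, in duplicate. TGFA mRNA by TaqMan qRT-PCR, normalised to ACTB, GAPDH, POLR2A; bidirectional fit versus DMSO.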

Measured: outcome

Nuclear factor erythroid 2-related factor 2 (Homo sapiens), sequence (Q16236 whole entry, looked up): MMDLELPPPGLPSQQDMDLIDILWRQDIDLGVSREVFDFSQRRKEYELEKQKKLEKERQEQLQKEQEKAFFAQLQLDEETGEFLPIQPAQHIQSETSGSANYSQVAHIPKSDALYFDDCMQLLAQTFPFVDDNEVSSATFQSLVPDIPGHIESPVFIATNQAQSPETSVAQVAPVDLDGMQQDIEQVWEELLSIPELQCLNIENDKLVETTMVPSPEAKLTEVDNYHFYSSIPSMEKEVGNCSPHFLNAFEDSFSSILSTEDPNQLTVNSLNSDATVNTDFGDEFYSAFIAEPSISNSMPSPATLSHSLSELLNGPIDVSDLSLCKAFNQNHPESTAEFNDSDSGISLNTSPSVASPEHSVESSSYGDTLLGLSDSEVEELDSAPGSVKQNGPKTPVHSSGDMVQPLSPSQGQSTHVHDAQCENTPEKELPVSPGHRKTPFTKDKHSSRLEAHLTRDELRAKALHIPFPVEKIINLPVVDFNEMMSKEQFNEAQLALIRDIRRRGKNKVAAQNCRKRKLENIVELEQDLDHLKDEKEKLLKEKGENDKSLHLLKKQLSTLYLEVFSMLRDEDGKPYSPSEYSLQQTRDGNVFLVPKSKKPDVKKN
Signal transducer and activator of transcription 3 (Homo sapiens), sequence (P40763 whole entry, looked up): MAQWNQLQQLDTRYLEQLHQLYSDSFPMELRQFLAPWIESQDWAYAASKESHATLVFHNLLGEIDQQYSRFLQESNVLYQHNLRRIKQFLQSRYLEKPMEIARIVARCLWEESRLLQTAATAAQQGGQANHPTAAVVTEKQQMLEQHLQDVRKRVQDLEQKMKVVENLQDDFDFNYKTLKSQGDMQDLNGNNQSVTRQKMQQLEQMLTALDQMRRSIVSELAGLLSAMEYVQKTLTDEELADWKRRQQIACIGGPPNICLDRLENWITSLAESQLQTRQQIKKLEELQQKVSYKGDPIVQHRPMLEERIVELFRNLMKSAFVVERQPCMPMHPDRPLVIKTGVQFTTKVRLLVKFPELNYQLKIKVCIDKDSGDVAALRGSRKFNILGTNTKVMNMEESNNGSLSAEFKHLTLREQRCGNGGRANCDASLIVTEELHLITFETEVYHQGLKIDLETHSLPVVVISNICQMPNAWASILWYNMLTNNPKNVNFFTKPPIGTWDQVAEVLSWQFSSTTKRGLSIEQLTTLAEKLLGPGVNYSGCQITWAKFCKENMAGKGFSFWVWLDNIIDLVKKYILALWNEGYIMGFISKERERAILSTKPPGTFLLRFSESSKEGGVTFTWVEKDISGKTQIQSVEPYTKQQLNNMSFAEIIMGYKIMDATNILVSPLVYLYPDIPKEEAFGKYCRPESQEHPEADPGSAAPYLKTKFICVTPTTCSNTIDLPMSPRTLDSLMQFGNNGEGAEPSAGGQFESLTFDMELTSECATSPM
Nuclear factor NF-kappa-B p105 subunit (Homo sapiens), sequence (P19838 whole entry, looked up): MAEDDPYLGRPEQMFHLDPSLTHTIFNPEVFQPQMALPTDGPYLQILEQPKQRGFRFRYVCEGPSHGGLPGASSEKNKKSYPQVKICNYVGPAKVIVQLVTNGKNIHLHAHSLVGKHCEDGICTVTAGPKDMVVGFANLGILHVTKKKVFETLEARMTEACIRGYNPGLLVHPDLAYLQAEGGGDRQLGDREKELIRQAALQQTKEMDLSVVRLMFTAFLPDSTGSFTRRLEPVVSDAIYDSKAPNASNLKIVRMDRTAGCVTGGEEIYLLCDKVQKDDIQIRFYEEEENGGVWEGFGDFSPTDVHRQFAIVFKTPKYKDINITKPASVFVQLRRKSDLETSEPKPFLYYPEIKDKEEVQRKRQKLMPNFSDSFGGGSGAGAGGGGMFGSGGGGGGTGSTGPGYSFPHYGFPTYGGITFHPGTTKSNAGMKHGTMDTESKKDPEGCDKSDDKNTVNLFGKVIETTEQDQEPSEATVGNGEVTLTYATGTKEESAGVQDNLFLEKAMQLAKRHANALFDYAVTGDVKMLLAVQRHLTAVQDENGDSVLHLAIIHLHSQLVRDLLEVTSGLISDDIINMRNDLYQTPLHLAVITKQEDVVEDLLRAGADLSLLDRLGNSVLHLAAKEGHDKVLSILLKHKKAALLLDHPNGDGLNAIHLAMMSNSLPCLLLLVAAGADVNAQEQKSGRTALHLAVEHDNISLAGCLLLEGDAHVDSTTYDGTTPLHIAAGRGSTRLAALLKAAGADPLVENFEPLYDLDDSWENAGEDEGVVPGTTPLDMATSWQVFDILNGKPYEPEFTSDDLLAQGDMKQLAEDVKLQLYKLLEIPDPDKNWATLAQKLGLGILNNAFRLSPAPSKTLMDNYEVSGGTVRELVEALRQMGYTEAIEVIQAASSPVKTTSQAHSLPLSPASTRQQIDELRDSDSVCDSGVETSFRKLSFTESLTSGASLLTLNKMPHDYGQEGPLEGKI

O=C(O)c1cc(N=Nc2ccc(S(=O)(=O)Nc3ccccn3)cc2)ccc1O
inactive: [1] | [2] | [3] | [4] | [5] | [6] | [7] | [8] | [9] | [10] | [11] | [12] | [13] | [14] | [15] | [16] | [17] | [18]

C=CC(=C)CCC=C(C)C
inactive: [1] | [2] | [3] | [4] | [5] | [6] | [7] | [8] | [9] | [10] | [11] | [12] | [13] | [14] | [15] | [16] | [17] | [18] | [19] | [20]

CC(C)=CCCC(C)CCO (configuration not stated)
inactive: [1] | [2] | [3] | [4] | [5] | [6] | [7] | [8] | [9] | [10] | [11] | [12] | [13] | [14] | [15] | [16] | [17] | [18] | [20]
